Assay results reported in PubChem BioAssay AID1159580 (chemical genetic matrix, 2015).
Where “and” joins values, the source holds several entries; their conditions need not be identical. Identical values can stand only once. The campaign covered roughly 5,500 compounds. About 2,000 (36%) were called active. Not shown: some 18% with an inconclusive outcome. Rule as the data show it: active = normalized growth mostly below about 0.91 (no sharp cut-off); inconclusive = no clear call, values can overlap the other calls; inactive = mostly above about 0.92. Some of the results follow.

Assay: chemical genetic growth profiling, strain panel (AID 1159580);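 also: tested at 20 µM; growth read once vehicle control cultures reached saturation at 30 °C; 1 = growth at the plate median or of vehicle wells; lower values mean less growth of the strain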
Details: S. cerevisiae deletion strains, growth OD

Measured: normalized growth

Nc1c2c(nc3ccccc13)CCCC2
inactive: locus YAL013W, strain DEP1, stronger effect = lower value 1.02 | locus YAL021C, strain ccr4, stronger effect = lower value 0.985 | locus YAL026C, strain drs2, stronger effect = lower value 0.975 | locus YAL030W, strain snc1, stronger effect = lower value 1.01 | locus YAL040C, strain CLN3, stronger effect = lower value 1.02 | locus YBL061C, strain skt5, stronger effect = lower value 0.984 | locus YBR009C, strain hhf1, stronger effect = lower value 0.978 | locus YBR021W, strain FUR4, stronger effect = lower value 0.853 | locus YBR023C, strain chs3, stronger effect = lower value 0.993 | locus YBR171W, strain sec66, stronger effect = lower value 0.959 | locus YBR229C, strain ROT2, stronger effect = lower value 1.02 | locus YBR231C, strain swc5, stronger effect = lower value 0.981 | locus YBR279W, strain paf1, stronger effect = lower value 1 | locus YCL011C, strain gbp2, stronger effect = lower value 1 | locus YCL016C, strain dcc1, stronger effect = lower value 1.01 | locus YCL029C, strain bik1, stronger effect = lower value 1.02 | locus YCL069W, strain vba3, stronger effect = lower value 0.989 | locus YCR088W, strain abp1, stronger effect = lower value 0.993 | locus YDL005C, strain med2, stronger effect = lower value 0.977 | locus YDL035C, strain GPR1, stronger effect = lower value 1.01 | locus YDL040C, strain nat1, stronger effect = lower value 0.989 | locus YDL074C, strain BRE1, stronger effect = lower value 1.01 | locus YDL101C, strain DUN1, stronger effect = lower value 1.02 | locus YDL134C, strain PPH21, stronger effect = lower value 1 | locus YDL185W, strain tfp1, stronger effect = lower value 1.01 | locus YDL192W, strain arf1, stronger effect = lower value 1.01 | locus YDR001C, strain nth1, stronger effect = lower value 0.983 | locus YDR069C, strain doa4, stronger effect = lower value 0.936 | locus YDR101C, strain arx1, stronger effect = lower value 1.02 | locus YDR137W, strain rgp1, stronger effect = lower value 1.02 | locus YDR150W, strain NUM1, stronger effect = lower value 1.02 and 0.999 | locus YDR159W, strain sac3, stronger effect = lower value 0.939 | locus YDR162C, strain NBP2, stronger effect = lower value 1.02 | locus YDR195W, strain ref2 0.963 | locus YDR297W, strain sur2, stronger effect = lower value 0.986 | locus YDR318W, strain mcm21, stronger effect = lower value 1.01 | locus YDR334W, strain swr1, stronger effect = lower value 0.974 | locus YDR335W, strain msn5, stronger effect = lower value 0.992 | locus YDR388W, stronger effect = lower value 1 | locus YDR392W, strain spt3, stronger effect = lower value 0.939 | locus YDR502C, strain sam2, stronger effect = lower value 1.02 | locus YEL003W, strain gim4, stronger effect = lower value 0.973 | locus YEL037C, strain rad23, stronger effect = lower value 0.978 | locus YEL061C, strain CIN8 (second series), stronger effect = lower value 0.983 | locus YEL061C, strain CIN8, stronger effect = lower value 1.01 | locus YER002W, strain NOP16, stronger effect = lower value 0.997 | locus YER015W, strain faa2, stronger effect = lower value 0.987 | locus YER016W, strain bim1, stronger effect = lower value 0.994 | locus YER110C, stronger effect = lower value 1.02 | locus YER111C, strain swi4, stronger effect = lower value 0.988 | locus YER155C, strain BEM2 (second series), stronger effect = lower value 0.902 | locus YER155C, strain BEM2, stronger effect = lower value 1 | locus YER167W, strain BCK2, stronger effect = lower value 1.01 | locus YFR010W, strain ubp6, stronger effect = lower value 0.944 | locus YGL078C, strain dbp3, stronger effect = lower value 1.02 | locus YGL086W, strain mad1, stronger effect = lower value 1.01 | locus YGL167C, strain pmr1, stronger effect = lower value 0.978 | locus YGL173C, strain kem1, stronger effect = lower value 0.958 | locus YGL227W, strain vid30, stronger effect = lower value 0.993 | locus YGL240W, strain doc1, stronger effect = lower value 0.946 | locus YGL248W, strain PDE1, stronger effect = lower value 1.02 | locus YGL253W, strain hxk2, stronger effect = lower value 0.96 | locus YGR078C, strain PAC10, stronger effect = lower value 0.992 | locus YGR135W, strain pre9, stronger effect = lower value 0.987 | locus YGR229C, strain SMI1, stronger effect = lower value 1.02 | locus YGR252W, strain gcn5, stronger effect = lower value 0.977 | locus YHR013C, strain ard1, stronger effect = lower value 0.867 | locus YHR027C, strain rpn1, stronger effect = lower value 0.968 | locus YHR030C, strain SLT2, stronger effect = lower value 1.01 and 0.987 | locus YHR079C, strain IRE1 (second series), stronger effect = lower value 1.02 | locus YHR079C, strain IRE1, stronger effect = lower value 1 | locus YHR094C, strain hxt1, stronger effect = lower value 1.02 | locus YHR129C, strain ARP1, stronger effect = lower value 1.02 | locus YHR142W, strain chs7, stronger effect = lower value 1 | locus YHR200W, strain rpn10, stronger effect = lower value 1.01 | locus YIL066C, strain RNR3, stronger effect = lower value 1.02 | locus YIL073C, strain SPO22, stronger effect = lower value 1.14 | locus YIL125W, strain kgd1, stronger effect = lower value 1.02 | locus YIR030C, strain dcg1, stronger effect = lower value 1.02 | locus YJL092W, strain hpr5, stronger effect = lower value 0.983 | locus YJL095W, strain BCK1 (second series), stronger effect = lower value 0.991 | locus YJL095W, strain BCK1, stronger effect = lower value 1.01 and 1 | locus YJL115W, strain asf1, stronger effect = lower value 0.981 | locus YJL129C, strain trk1, stronger effect = lower value 0.997 | locus YJL134W, strain LCB3, stronger effect = lower value 1.01 | locus YJL154C, strain vps35, stronger effect = lower value 0.974 | locus YJL164C, strain tpk1, stronger effect = lower value 1.01 | locus YJL166W, strain qcr8, stronger effect = lower value 0.992 | locus YJL168C, strain set2, stronger effect = lower value 1.01 | locus YJL187C, strain SWE1 (second series), stronger effect = lower value 1.01 | locus YJR043C, strain POL32, stronger effect = lower value 1.04 | locus YJR066W, strain TOR1, stronger effect = lower value 0.987 | locus YJR075W, strain HOC1, stronger effect = lower value 0.976 | locus YKL009W, strain mrt4, stronger effect = lower value 1.01
